Shn3 3UTR inh – reduces Shn3 3'UTR luciferase signal in osteoblasts. Clone20 osteoblast Shn3 3'UTR firefly luciferase, 24 h. inhibition, % at 12.5 µM. 0.52% of 360,000 active. AID 588674;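 active = mean inhibition of at least 75% with every replicate also reaching 75%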;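 note: 0% = median of neutral control wells and 100% = pilot-screen positive control compound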
TRPM1 prom inh – MITF TRPM1 promoter inhibition in SK-MEL-5 cells; SK-MEL-5 TRPM1 promoter luciferase, 24 h; inhibition, % at 12.5 µM; 0.83% of 330,000 active; AID 488899;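 active = mean inhibition across replicates of 60% or more, whatever share of single replicates reaches that level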
PAX8 inh HTS – lowers PAX8-driven luciferase in RMG-I cells; RMG-I TPO-luciferase reporter, SteadyGlo, 24 h; inhibition, % at 12.6 µM; 1.2% of 360,000 active;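 active = mean replicate inhibition at least 60% with every replicate also reaching 60%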;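 note: luciferase light reporting Pax8 driven TPO promoter activity; plate controls were median of neutral control wells for no effect and mitoxantrone controls for full effect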
EBV LMP1 NFkB – reduces LMP1-driven NF-kappaB luciferase signal; 0.69% of 350,000 active; AID 504558; inhibition, % at 12.5 µM; LMP1-induced NF-kappaB luciferase reporter cells, luminescence; in the data active = inhibition above about 41%;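 note: 0% = neutral control wells and 100% = reference inhibitor control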
Peg3 prom inh – reduces Peg3 promoter-driven luciferase expression in HeLa. AID 588405. 1.7% of 360,000 active. inhibition, % at 20 µM. HeLa PEG-Prom luciferase reporter, luminescence, overnight;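 active = inhibition of at least 50% at 20 µM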
HIF-2a block – HIF-2a inhibition; 786-0 RCC cells HIF-2a reporter, luciferase luminescence, overnight; inhibition, % at 18.8 µM; 0.72% of 360,000 active;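 active = inhibition of the luminescence signal of 40% or more relative to plate controls, in a single-dose primary screen at 18.75 µM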
* hit, by the source's call. Hits are enriched below; roughly 2.8% of the tested compounds scored in any of these assays.

Results for Cc1ccc(-c2nnc(Nc3ccccc3)c3ccccc23)cc1S(=O)(=O)NCC1CCCO1 (centres undefined) ?
Shn3 3UTR inh: 19; TRPM1 prom inh: 11; EBV LMP1 NFkB: -6; Peg3 prom inh: 28; HIF-2a block: 23

How did O=C(NCC[C@@H]1CC[C@@H](NC(=O)c2cccnc2)[C@H](CO)O1)Nc1ccc(Cl)cc1 do in these assays?
PAX8 inh HTS: -107

Results for C[C@H]1CN([C@@H](C)CO)C(=O)c2cc(C#CCc3ccccc3)cnc2O[C@@H]1CN(C)C(=O)C1CCCCC1 ?
PAX8 inh HTS: -6

Results for CSc1nc(Nc2ccc(Cl)cc2)c(C#N)c(=O)[nH]1 ?
Shn3 3UTR inh: 19; TRPM1 prom inh: 8; PAX8 inh HTS: 4; EBV LMP1 NFkB: 2; Peg3 prom inh: 53*; HIF-2a block: 24

How did Cc1nn(-c2ccccc2)c(Cl)c1C1C(C#N)=C(N)Oc2n[nH]c(C)c21 (centres undefined) do in these assays?
Shn3 3UTR inh: -42; TRPM1 prom inh: 7; EBV LMP1 NFkB: 53*; Peg3 prom inh: 47; HIF-2a block: 19

What do the screens show for `Cc1nc(SCC(=O)N2CCN(c3ccccc3)CC2)c2oc3ccccc3c2n1`?
Shn3 3UTR inh: 24; TRPM1 prom inh: 9; EBV LMP1 NFkB: 1; Peg3 prom inh: 56*; HIF-2a block: 36

What do the screens show for `COc1cccc(-c2ccc(C3[C@@H]4CN(S(=O)(=O)c5ccccc5)C[C@H]3N4)cc2)c1` (some centres undefined)?
PAX8 inh HTS: 9

How did Cn1nc(C(C)(C)C)cc1C(=O)N1CCCCC1c1cc(C(=O)Nc2ccc(F)c(Cl)c2)no1 (centres undefined) do in these assays?
Shn3 3UTR inh: 86*; PAX8 inh HTS: 25; Peg3 prom inh: 25; HIF-2a block: 6

What do the screens show for `O=[N+]([O-])c1ccc(Cl)c(S(=O)(=O)NCC2CCCO2)c1` (centres undefined)?
Shn3 3UTR inh: -8; TRPM1 prom inh: 4; PAX8 inh HTS: -5; EBV LMP1 NFkB: 48*; Peg3 prom inh: 10; HIF-2a block: 22

What do the screens show for `C[C@@H]1CN([C@@H](C)CO)C(=O)Cc2cc(NS(=O)(=O)c3cn(C)cn3)ccc2O[C@H]1CN(C)Cc1ccncc1`?
PAX8 inh HTS: -11

What do the screens show for `O=C(C[n+]1cc(-c2ccc(Cl)cc2)n2c1CCCCC2)c1ccccc1`?
Shn3 3UTR inh: -11; TRPM1 prom inh: 0; PAX8 inh HTS: 93*; EBV LMP1 NFkB: -3; Peg3 prom inh: -58; HIF-2a block: -79

How did O=[N+]([O-])c1cc(S(=O)(=O)Oc2ccccc2)ccc1Cl do in these assays?
Shn3 3UTR inh: 46; TRPM1 prom inh: 87*; PAX8 inh HTS: 10; EBV LMP1 NFkB: -1; Peg3 prom inh: 107*; HIF-2a block: 88*

How did C[C@@H]1CN([C@@H](C)CO)C(=O)c2cc(NS(=O)(=O)c3ccccc3)ccc2O[C@@H](C)CCCCO[C@@H]1CN(C)Cc1ccccc1 do in these assays?
PAX8 inh HTS: -11

Results for CN(c1ccccc1)S(=O)(=O)c1cccc(C(=O)Nc2nccs2)c1 ?
Shn3 3UTR inh: 18; TRPM1 prom inh: 5; PAX8 inh HTS: 8; EBV LMP1 NFkB: -1; Peg3 prom inh: -1; HIF-2a block: 3

What do the screens show for `O=C(Nc1ccc2c(c1)[C@H]1C[C@@H](CC(=O)N3CCCCC3)O[C@@H](CO)[C@H]1O2)c1cccnc1`?
PAX8 inh HTS: -11

How did Cc1ccc(-c2nc(C(=O)NCC3CCCO3)cc3c2[nH]c2ccccc23)cc1 (centres undefined) do in these assays?
Shn3 3UTR inh: 44; TRPM1 prom inh: 21; EBV LMP1 NFkB: 27; Peg3 prom inh: 68*; HIF-2a block: -3

Results for O=C(C[C@H]1C=C[C@@H](NC(=O)Nc2cc(F)ccc2F)[C@H](CO)O1)Nc1ccccc1 ?
PAX8 inh HTS: 19

What do the screens show for `Cc1c2ccccc2c(C)c2c1ccc1ccccc12`?
Shn3 3UTR inh: -53; TRPM1 prom inh: -71; PAX8 inh HTS: 38; EBV LMP1 NFkB: -10; Peg3 prom inh: 69*; HIF-2a block: -68

Results for CCCC(=O)Nc1ccc2c(c1)C(=O)N(C)[C@H]1CC[C@H](CC(=O)NCCc3ccncc3)O[C@@H]1CO2 ?
PAX8 inh HTS: -1
